Experimental data taken from ChEMBL document CHEMBL1157539, “Thousands of chemical starting points for antimalarial lead identification” (Nature, 2010).

Assays:
Assay type in all cases: functional
Plasmodium falciparum [1] = assay: GSK_TCMDC: Inhibition of Plasmodium falciparum 3D7 in whole red blood cells, using parasite LDH activity as an index of growth. Test compounds present at 2uM
Plasmodium falciparum [2] = assay: GSK_TCMDC: Inhibition of Plasmodium falciparum Dd2 in whole red blood cells, using parasite LDH activity as an index of growth. Test compounds present at 2uM
HepG2 = assay: GSK_TCMDC: Percent inhibition of human HepG2 cell line. Test compounds present at 10uM.

Structure (SMILES) | Inhibition (Plasmodium falciparum [1]) | Inhibition (Plasmodium falciparum [2]) | Inhibition (HepG2)
CC(C)[C@H](NC(=O)c1ccc(O)c(-c2ccc(Cl)c(Cl)c2)c1)C(=O)NCCN1CCCCC1 | 99% | 98% | 0%
O=C(NCc1cccs1)[C@H](Cc1ccccc1)Nc1ccnc(NCC2CCCCC2)n1.O=C(O)C(F)(F)F | 83% | 67% | 5%
COc1cccc(C2=CC(c3ccccc3)n3ncc(C(=O)Nc4ccc(Cl)cc4)c3N2)c1 (stereo not given) | 88% | 28% | 7%
Cc1cc(O)c2c(c1)OC(C)(C)C=C2C1=CCN(Cc2ccccc2)CC1 | 96% | 1% | 0%
CCCCCN1CCCCC(NS(=O)(=O)c2ccc(C(=O)Nc3ccc(C(F)(F)F)cc3)cc2)C1.O=C(O)C(F)(F)F (stereo not given) | 89% | 0% | 34%
COc1ccc(Nc2nccc(NCC(O)c3ccc(C(F)(F)F)cc3)n2)cc1 (stereo not given) | 98% | 54% | 6%
COc1ccc(CNC2CCN(C)CC2)cc1-c1ccc(S(=O)(=O)NCCc2ccccn2)cc1.O=C(O)C(F)(F)F | 93% | 17% | 13%
CNC(=O)c1ccccc1Nc1nc(Nc2ccc(N3CCOCC3)cc2)ncc1Cl.Cl | 97% | 97% | 75%
CCOC(=O)c1cn(CC)c2cc(OCc3ccccc3)ccc2c1=O | 97% | 96% | 2%
CN(C)CCC=C1c2ccccc2Sc2c(O)cc(Cl)cc21.O=C(O)/C=C\C(=O)O | 100% | 80% | 8%
O=C(/C=C/c1ccccc1Cl)Nc1ccc(Br)c(OCCN2CCN(CCN3CCOCC3)CC2)c1.O=C(O)C(=O)O | 98% | 91% | 22%
O=C1NC(=O)C(c2ccc(Cl)cc2)=C1Nc1cccc(S(=O)(=O)C(F)(F)F)c1 | 99% | 51% | 1%
CCN(CCCN1CCCCC1)c1cc(C)nc(Nc2cc(F)cc(F)c2)n1.O=C(O)C(F)(F)F | 100% | 64% | 15%
COc1ccc(C2CCN(C#N)C2)cc1OC1CCCC1 (stereo not given) | 100% | 97% | 9%
O=C(/C=C/c1ccc(Cl)c(Cl)c1)NCCCCCN1CCCN(C(=O)Nc2ccc(Br)cc2)CC1 | 99% | 0% | 38%
CCc1c(C)nc(-n2nc(C)cc2NC(=O)C(CC)c2ccccc2)[nH]c1=O (stereo not given) | 97% | 93% | 41%
Cc1cnc2ccc(NS(=O)(=O)c3ccc4c(Cl)cccc4c3)cc2c1N1CCNCC1.Cl | 100% | 3% | 24%
CCc1ccc(C(=O)NC(=O)c2ccccc2O)cc1 | 95% | 84% | 0%
COc1ccc(CNC(=O)Nc2cc3cc(-c4ccc(CN5CCCC5)cc4)ccc3n3c(C)nnc23)cc1 | 100% | 100% | 100%
Nc1ccc2[nH]cc(C3CCN(CC4CCC(NC(=O)/C=C/c5ccccc5Cl)CC4)CC3)c2n1 (stereo not given) | 100% | 45% | 7%
CCCCN(CCCC)CCCN(CCCN(CCCC)CCCC)c1cc(C)nc(Nc2ccc(Br)cc2)n1.O=C(O)C(=O)O | 99% | 98% | 51%
Cc1ccc(Cn2ncc(N3CC(C)NC(C)C3)c(Cl)c2=O)cc1NC(=O)Nc1ccc(-c2ccccc2)cc1.O=C(O)C(F)(F)F (stereo not given) | 100% | 29% | 51%
N#Cc1ccc(-c2ccc(C(=O)NCCCCN3CCC(c4cc(Br)c5c(c4OCC(N)=O)CCCC5)CC3)cc2)cc1 | 100% | 89% | 23%
COCCn1c(-c2cccc(Cl)c2)nn(-c2ccc([N+](=O)[O-])cc2C#N)c1=S | 100% | 100% | 7%
O=[N+]([O-])c1ccc(Nc2nc(N/N=C/c3ccc(-c4ccc([N+](=O)[O-])cc4)o3)nc(Nc3ccccc3)n2)cc1 | 100% | 74% | 0%

Structure (SMILES) | Inhibition (Plasmodium falciparum [1]) | Inhibition (Plasmodium falciparum [2]) | Inhibition (HepG2)
O=S(=O)(Nc1ccc(CCN2CCCCC2CCN2CCCC2)cc1)c1ccc(-c2ccccc2)cc1 (stereo not given) | 98% | 18% | 18%
NCCNC(=O)c1ccc(-c2cnc3[nH]cc(-c4ccc(C(N)=O)cc4)c3c2)cc1 | 99% | 98% | 2%
CCCc1cc(NC2CCN(C)CC2)nc(Nc2cccc(OC)c2)n1 | 100% | 28% | 31%
CS(=O)(=O)N(c1cccc(F)c1)c1cc(C(=O)N[C@@H](Cc2ccccc2)[C@H](O)CNCc2cccc(C(F)(F)F)c2)cc(N2CCCC2=O)c1.O=CO | 98% | 92% | 14%
COc1ccc2[nH]cc(C3CCN(CCC4CCN(C(=O)/C=C/c5ccc(Cl)c(Cl)c5)CC4)CC3)c2c1 | 100% | 56% | 52%
COc1ccc2nccc(C(=O)NC3CCC(CCN4CCc5cc(C#N)ccc5C4)CC3)c2c1.Cl (stereo not given) | 97% | 1% | 12%
COc1ccc(Br)cc1/C=C/C(=O)Nc1cccc(C2CCN(C)CC2)c1.O=CO | 95% | 37% | 44%
COc1ccc(-c2cc(C(=O)N[C@@H](CC3CCCCC3)C(=O)NC3CCCc4ccccc43)ccc2O)cc1 (stereo not given in full) | 98% | 97% | 7%
NC(=O)c1ccc(NCC(=O)Nc2cccc(-c3cccc(-c4nc5cc(F)ccc5[nH]4)c3)c2)cc1 | 97% | 32% | 15%
Cc1nc(N)nc(N)c1OCc1cccc2ccccc12.Cl | 96% | 11% | 63%
CCCCCN1CCCC1CNS(=O)(=O)c1cccc(C(=O)Nc2cccc(C#N)c2)c1.O=C(O)C(F)(F)F (stereo not given) | 90% | 7% | 19%
O=C(O)c1ccc(OCOCOc2ccc(C(=O)O)c(O)c2)cc1O | 99% | 0% | 0%
CCOC(=O)c1c(NC(=O)c2ccccc2)sc2c(O)c(CN(CC)CC)ccc12.Cl | 100% | 100% | 9%
Cl.O=C(Nc1ccc(C(=O)OCC2CCCN3CCCCC23)cc1)c1ccc([N+](=O)[O-])cc1 (stereo not given) | 95% | 25% | 5%
O=C(Nc1ccc(N2CCN(Cc3cccc(F)c3)CC2)cc1)c1cccs1.O=C(O)C(F)(F)F | 95% | 92% | 0%
COc1ccc(NC(=O)Nc2ccc(-c3ccncc3)c(C(F)(F)F)c2)cc1N1CCN(C)CC1 | 100% | 62% | 5%
CC(C)NCc1ccc(-c2cccc(-c3nc4cc(C(F)(F)F)ccc4[nH]3)c2)cc1.O=C(O)C(F)(F)F | 100% | 100% | 21%
Cc1cc(N2CCC(C)CC2)nc2cc(O)ccc12 | 89% | 41% | 31%
CCCCc1ccc(-c2ccc(-c3c(C)[nH]c(C)c(Br)c3=O)cn2)cc1.Cl | 98% | 96% | 0%
FC(F)(F)c1ccc(/C=C/c2cncnc2Nc2ccc3[nH]c(Cc4ccccc4)nc3c2)cc1 | 100% | 100% | 21%
O=c1cc(NCCCNC(CNCCc2ccccc2)c2cc(Br)cc(Br)c2)[nH]c2ccccc12 (stereo not given) | 93% | 53% | 0%
CCn1c(-c2nonc2N)nc2cnc(Oc3cccc(NC(=O)c4ccc(OCCN5CCCC5)cc4)c3)cc21 | 92% | 1% | 25%
O=C(NCCCN1CCCCC1)c1cccc(Nc2nccc(Nc3ccc(Oc4ccccc4)cc3)n2)c1 | 96% | 12% | 47%
C(=NNc1nc2ccccc2[nH]1)c1ccccc1OCc1ccccc1 | 100% | 90% | 15%
N#Cc1cccc(NC(=O)NC2CCN(CCCCCNC(=O)C3CC3c3ccc(Cl)c(Cl)c3)CC2)c1 (stereo not given) | 100% | 0% | 36%
